Screening data from PubChem BioAssay.
In the library only some 1.6% were active in any assay of this set; here they are far more common.
Platelet DG rel – modulates dense granule release in human platelets | human platelet-rich plasma, SFLLRN dense granule ATP release, luminescence | inhibition, %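 (compounds screened at 7.5 µM in platelet-rich plasma)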 | actives 0.22% (n = 300,000);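 active means mean replicate score, as percent of positive control, at or above 50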
STAT1 inh – reduces IFN-gamma driven STAT1 reporter signal. NIH 3T3 STAT1-luciferase reporter, luminescence. inhibition, % at 5.5 µM. actives 0.35% (n = 200,000). AID 920;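 active means inhibition above a set limit, the mean inhibition across all tested compounds plus 3 SD, cut at about 34% in these data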
STAT3 blocker – reduces IL-6 driven STAT3 reporter signal; U3A cells, IL-6 STAT3-luciferase reporter, luminescence; host cell line lacks STAT1; inhibition, % at 5.5 µM; actives 0.89% (n = 190,000);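 active means inhibition above the mean inhibition across all screened compounds plus 3 SD, cut at about 44% in these data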
C8 TRAIL sens – sensitizes caspase-8 expressing cells to TRAIL. actives 1% (n = 360,000). inhibition (viability loss, TRAIL sensitization), % at 10 µM. NB7+C8 cells + TRAIL, ATPlite viability luminescence;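 active means compounds causing at least 50% loss of cell viability in the single-dose screen, relative to plate controls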
PPC-1+TRAIL kill – compounds killing PPC-1 cancer cells with TRAIL present (potentiator screen, no TRAIL-free arm); PPC-1 cells + TRAIL, ATPLite viability luminescence; cell killing (% activity), % at 4 µM or 5 µM; actives 0.41% (n = 220,000); AID 1443;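 active means cell killing above 50% in the first pass at 4 µM, then a duplicate retest at 5 µM averaging 50% or more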
A number is an active result; 0 = inactive; - = no result shown.

SMILES	Platelet DG rel	STAT1 inh	STAT3 blocker	C8 TRAIL sens	PPC-1+TRAIL kill
Cc1cc2nc(-c3ccc(SCC(=O)Nc4ccc(S(=O)(=O)NC5CC5)cc4)nc3)[nH]c2cc1C	0	0	0	84	52
c1nc(SSc2ncnc3nc[nH]c23)c2[nH]cnc2n1	-	-	-	73.3	-
CC(C)c1ccc(-c2nnn(CCC(=O)O)n2)cc1	0	48	78	0	0
COc1cccc(/C=N/Nc2nc(Nc3ccccc3)nc(-n3nc(C)cc3C)n2)c1O	0	0	0	61	0
N/C(=N/O)c1nc(N2CCCC2)nc(N(c2ccccc2)c2ccccc2)n1	0	0	0	59	0
COc1ccc(NC(=O)CCCNC(=O)Cn2cnc3sc4c(c3c2=O)CCCC4)c(OC)c1	0	-	-	0	-
COc1ccc(CC(N)c2csc(Nc3cc(NCc4ccco4)ncn3)n2)cc1 (centres undefined)	-	-	-	0	-
CC(NC(=O)CN1C(=O)NC2(CCCCC2)C1=O)c1ccc(S(N)(=O)=O)cc1 (centres undefined)	-	-	-	0	-
Cc1ccc(-n2c(C3CC3c3ccc(Cl)cc3)n[nH]c2=S)cc1 (centres undefined)	0	0	0	59	0
CCCc1cc(=O)[nH]c(SCC(=O)Nc2cc(S(=O)(=O)N3CCCCC3)ccc2C)n1	-	-	-	50	-
CCn1nnc(NC(=O)c2ccc(Br)o2)n1	0	-	-	0	-
COc1cc(OC)cc(-c2noc([C@@H]3O[C@H](CO)[C@@H](O)[C@H]3O)n2)c1	-	-	-	0	-
CC1=NNC(=O)/C1=C\c1cn(-c2ccccc2)nc1-c1ccccc1	0	0	0	63	0
CN1CCN(c2nc(-c3ccco3)cc(C(F)(F)F)n2)CC1	0	0	0	0	0
N#CCCN(C(=S)Nc1ccc(S(=O)(=O)N2CCOCC2)cc1)c1ccccc1F	-	-	-	0	-
O=C(Nc1nnc(/N=C/c2ccco2)s1)c1ccc(F)cc1	0	0	0	50	0
O=C1NC[C@H](CCCCN2C[C@H](Cc3ccccc3)N(CCC3CCCCC3)C(=O)C2=O)N(Cc2ccccc2)C1=O	-	-	-	0	-
CC1CCN(CCNC(=O)c2ccc3c(=O)n(Cc4ccc(Cl)cc4)c(=S)[nH]c3c2)CC1	0	-	-	69	-
CCOC1=C2CN(S(=O)(=O)c3ccc(C)cc3)[C@H](c3ccccc3)C[C@@H]2N(S(=O)(=O)c2ccc(Br)cc2)[C@H](c2ccccc2)C1	-	-	-	0	-
Cc1cc(=O)oc2cc(OCC(=O)Nc3c(C)n(C)n(-c4ccccc4)c3=O)c(Cl)cc12	-	-	-	0	-
CCCCCn1nnnc1C1(C)CCC(=O)N1Cc1ccco1 (centres undefined)	-	-	-	0	-
O=C(Cn1cccc1)N1CCN(c2ccc(F)cc2)CC1	56	0	0	0	0
CC(C)(C)N1CC(C(=O)Nc2ccc(C(N)=O)cc2)CC1=O (centres undefined)	-	-	-	0	-
CSc1ccccc1-c1nnc(-c2ccc(C)cc2)o1	0	0	0	62	0
C(=NNc1ccc2ccccc2n1)c1ccccn1	-	-	-	87	-
SMILES	Platelet DG rel	STAT1 inh	STAT3 blocker	C8 TRAIL sens	PPC-1+TRAIL kill
CCOC(=O)c1cc2cc([N+](=O)[O-])cc(OC)c2oc1=O	0	0	0	0	0
O=C(Nc1ccc2c(c1)OCO2)c1ccc(Cl)cc1Cl	0	-	-	71	-
Cc1ccc2nc(-c3ccccn3)[nH]c2c1	58	-	-	70	-
CCc1nc(N)nc(N)c1-c1ccc(N(C)Cc2ccccc2)c([N+](=O)[O-])c1	-	-	-	70	-
Cc1csc(N/N=C/c2ccc([N+](=O)[O-])cc2)n1	0	-	-	0	-
O=c1[nH]c2c(s1)C=Nc1ccccc1N2	77	0	0	0	0
O=C(Nc1nc(=O)c2ccccc2s1)c1ccc(Cl)cc1	0	0	0	66.8	0
O=C(NCCc1ccc(O)c(Br)c1)c1ccc(Br)o1	-	-	-	0	-
COc1ccc(/C=N/Nc2nccnc2Cl)c(OC)c1	54	0	0	0	0
O=C(NCCC1=CCCCC1)NC1CCCCC1	54	0	0	0	0
CCN1/C(=C/C=C/C=C/C=C/c2sc3ccccc3[n+]2CC)Sc2ccccc21	0	-	-	0	-
CCCCC1CCC(C(=O)N(CCC(C)C)c2c(N)n(CCCC)c(=O)[nH]c2=O)CC1 (centres undefined)	-	-	-	52	-
COCCN(CC(=O)Nc1ccccc1C(F)(F)F)C(=O)c1ccc(-n2cccn2)cc1	-	-	-	0	-
O=C(CSc1nnc(NC(=O)c2ccccc2Cl)s1)NC1CC1	0	-	-	0	-
